HP1b chromo inh: HTS for Inhibitors of HP1-beta Chromodomain Interactions with Methylated Histone Tails; Chromobox protein homolog 1 (Homo sapiens), P83916; AlphaScreen HP1-beta / biotin-H3K9me3 peptide binding; Potency, µM (series often up to 114 µM), for inactives: at the highest dose activity change, negative = inhibition, hits mostly inhibitors; 0.56% of 390,000 active; AID 540317, 2011; further: potency means the concentration at half of the fitted maximal effect; nearly all actives have a fitted effect of over 70% in size
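Compound inhibition of the preformed complex between 50 nM HP1-beta and 50 nM biotinylated H3K9me3 peptide was read by AlphaScreen. Buffer was PBS pH 7.4 with 0.01% Tween-20. Incubations ran 30 min at room temperature, with 10 ug/mL donor/acceptor beads.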
CtBP-E1A inh: qHTS Assay for Inhibitors of the CtBP/E1A Interaction; CtBP / adenovirus E1A interaction (AlphaScreen); AlphaScreen GST-E1A/His-CtBP binding, 1536-well; hits give low values; activity change, % (no concentration beside the values); 0.49% of 340,000 active; AID 651724, 2012; in the data active means activity change below about -65%; inconclusive means mostly about -30% to -63%; further: on the % scale 0 is the no-effect control and ±100 the full control effect
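In 5 uL wells, 23 nL compound meets equimolar GST-E1A and His-CtBP (5X stock 125 nM each) for 2 h, 37 °C. Beads (5X, 50 ug/mL) then 1 h, 37 °C, dark.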
BAZ2B inh: qHTS Assay for Inhibitors of BAZ2B | AlphaScreen BAZ2B-H3K14Ac peptide displacement | 4.4% of 360,000 active | Bromodomain adjacent to zinc finger domain protein 2B (Homo sapiens), Q9UIF8 | Potency, µM (doses to about 114 µM), for inactives: at the top dose activity change, negative = inhibition, most hits filed as inhibitors; further: potency means the concentration at half of the fitted maximal effect; on the % scale 0 is the no-effect control and ±100 the full control effect; nearly all actives have a fitted effect of over 60% in size
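BAZ2B 50 nM plus b-H3(5-23)K14Ac 50 nM, PBS pH 7.4/0.01% Tween-20, 30 min RT; compound added (max 110 uM), 30 min RT; streptavidin donor/Ni-chelate acceptor beads 10 ug/mL final, 20 min dark; AlphaScreen read.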
G9a block: qHTS Assay for Inhibitors of Histone Lysine Methyltransferase G9a; G9a H3K9 monomethylation, AlphaScreen, 2 h; 8.8% of 350,000 active; Potency, µM (top dose mostly 102 µM), for inactives: at the highest dose activity, negative = inhibition, usual class: inhibitors; Histone-lysine N-methyltransferase EHMT2 (Homo sapiens), Q96KQ7; further: potency means the concentration at half of the fitted maximal effect; on the % scale 0 is the no-effect control and ±100 the full control effect; nearly all actives have a fitted effect of over 75% in size
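Quantitative HTS format: methyltransferase activity on a biotin-tagged H3K9 peptide is measured by AlphaScreen, using a rabbit anti-monomethyl-H3K9 antibody with streptavidin donor and anti-IgG acceptor beads. Final levels are 20 nM enzyme, 500 nM peptide, 20 uM SAM; 2 h RT.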
Six1-Eya2 blk: qHTS Assay for Inhibitors of the Six1/Eya2 Interaction; AlphaScreen GST-Six1/His-Eya2 binding, biochemical; hits give low values; Homeobox protein SIX1 (Homo sapiens) + Protein phosphatase EYA2 (Homo sapiens), …; AID 651725, 2012; 0.56% of 360,000 active; activity change, % (no concentration beside the values); in the data active means activity change below about -65%; inconclusive means mostly about -30% to -63%; further: on the % scale 0 is the no-effect control and ±100 the full control effect
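AlphaScreen luminescence read after one hour at 37 °C in darkness. Pin-transferred compounds met GST-Six1 and His-Eya2 protein (5X stock 250 nM/500 nM) plus glutathione donor and Ni-chelate acceptor beads (5X, 50 ug/mL).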
JMJD2A Tudor: qHTS Assay for Inhibitors of JMJD2A-Tudor Domain | Lysine-specific demethylase 4A (Homo sapiens), O75164 | AlphaScreen JMJD2A-Tudor / H3K4me3 peptide binding | Potency, µM (titrated, usually from 114 µM), for inactives: top-dose activity change, negative = inhibition, hits mostly inhibitors | 4.4% of 390,000 active; further: potency means the concentration at half of the fitted maximal effect; on the % scale 0 is the no-effect control and ±100 the full control effect; nearly all actives have a fitted effect of over 50% in size
Target sequence (O75164 whole entry, looked up, the tested form may be a part): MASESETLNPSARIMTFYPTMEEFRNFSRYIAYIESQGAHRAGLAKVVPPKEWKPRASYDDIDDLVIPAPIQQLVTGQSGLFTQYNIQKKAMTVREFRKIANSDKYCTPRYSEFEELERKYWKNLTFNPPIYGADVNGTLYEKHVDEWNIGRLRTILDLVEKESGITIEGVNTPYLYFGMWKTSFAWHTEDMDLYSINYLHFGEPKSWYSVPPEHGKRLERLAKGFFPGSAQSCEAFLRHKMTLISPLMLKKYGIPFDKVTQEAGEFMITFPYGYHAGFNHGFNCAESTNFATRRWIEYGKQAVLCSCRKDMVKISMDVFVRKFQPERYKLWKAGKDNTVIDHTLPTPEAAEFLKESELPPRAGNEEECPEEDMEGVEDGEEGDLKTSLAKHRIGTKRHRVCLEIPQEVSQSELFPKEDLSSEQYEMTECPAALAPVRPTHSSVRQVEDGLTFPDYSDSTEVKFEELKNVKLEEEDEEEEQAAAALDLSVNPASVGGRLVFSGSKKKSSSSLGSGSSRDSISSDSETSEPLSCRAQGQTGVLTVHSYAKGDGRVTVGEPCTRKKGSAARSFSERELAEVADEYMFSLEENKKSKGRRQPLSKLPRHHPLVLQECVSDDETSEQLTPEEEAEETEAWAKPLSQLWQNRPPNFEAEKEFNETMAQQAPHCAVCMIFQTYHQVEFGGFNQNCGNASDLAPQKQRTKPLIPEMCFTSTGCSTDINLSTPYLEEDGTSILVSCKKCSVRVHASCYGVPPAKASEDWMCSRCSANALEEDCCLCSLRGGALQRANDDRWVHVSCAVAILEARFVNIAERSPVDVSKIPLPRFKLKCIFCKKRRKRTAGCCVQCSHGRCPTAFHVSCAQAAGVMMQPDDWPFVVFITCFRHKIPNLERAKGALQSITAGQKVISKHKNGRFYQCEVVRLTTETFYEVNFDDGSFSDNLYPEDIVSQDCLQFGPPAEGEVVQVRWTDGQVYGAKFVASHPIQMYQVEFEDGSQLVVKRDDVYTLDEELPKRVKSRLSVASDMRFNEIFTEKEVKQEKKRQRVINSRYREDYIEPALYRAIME
* marks the source's active call; other numbers are inactive results; ? = inconclusive; / = no result shown; [ ] = another dose, or the depositor's remark. The list is not random: actives were taken first. Their share in the collection is about 10%. Unless noted, the call rests on the fitted dose curve; in most records, active means well fitted inhibition curve with a large enough effect; inconclusive means small, poorly fitted or top-dose-only effect; inactive means no such curve, though single readings can be large or run the other way.

SMILES | HP1b chromo inh | CtBP-E1A inh | BAZ2B inh | G9a block | Six1-Eya2 blk | JMJD2A Tudor
COc1ccc(CCNc2oc(COc3cccc(C)c3)nc2C#N)cc1OC | ? | / | ? | 14µM* | / | ?
CCN(C(=O)COC(=O)c1ccc(-n2c(C)ccc2C)cc1)c1c(N)n(Cc2ccccc2)c(=O)[nH]c1=O | 12% | -1 | / | / | 0 | -9%
N#C/C(C(N)=O)=c1/ccc2c(c1)N1C3=C(CCCC3)CC3CCCCC31N=2 (stereo not drawn) | 10µM* | -11 | 3.5µM* | 4µM* | -22 | 6.3µM*
CCONC(=O)Nc1ccccc1[N+](=O)[O-] | 24% | 2 | 12% | 71µM* | 8 | -6%
Cc1nnc(N/N=C/c2ccco2)n1N | 10% | ? | -5% | 24% | ? | 25µM*
COC(=O)c1ccccc1S(=O)(=O)N1CCC(C(=O)OCC(=O)c2ccccc2OC)CC1 | 28% | 4 | -31% | 40µM* | -4 | -14%
COCCCN1C(=O)C(=O)/C(=C(/O)c2ccc(S(=O)(=O)N3CCOCC3)cc2)C1c1ccc(OC)cc1 (stereo not drawn) | 35% | 3 | -32% | 40µM* | -6 | 2%
CC1=C(C(=O)O)N2C(=O)C(NC(=O)c3ccccc3Cl)C2SC1 (stereo not drawn) | 43% | 6 | 0% | 1.8µM* | 9 | -20%
CCOC(=O)c1sc(NC(=O)c2c(-c3ccccc3)c(-c3ccccc3)nn(C)c2=O)nc1C | -7% | / | -36% | ? | / | ?
O=C(c1ccco1)N1CCN(c2nc3c(F)cc(F)cc3s2)CC1 | 21% | / | -11% | 11%[59 µM] | / | -21%
COCCCNC(=O)CCCn1c(SCC(=O)c2ccc(F)cc2)nc2c(sc3ccccc32)c1=O | 21% | / | -13% | -29%[59 µM] | / | -9%
CCOc1ccccc1NC(=O)CCS(=O)(=O)c1ccc(Br)cc1 | 35µM* | 4 | 13µM* | 13µM* | 17 | 16µM*
CCN1C(=O)[C@@H]2[C@@H](c3ccc(-c4cc(C(C)=O)cs4)cc3)N3CCC[C@@]3(C(=O)OC)[C@@H]2C1=O | 10% | -3 | / | / | 0 | -26%
Oc1ccc(-c2cnns2)c(O)c1 | ? | -3 | -24% | 7.1µM* | 1 | 0.79µM*
O=C1c2oc3ccccc3c(=O)c2C(c2cccc(O)c2)N1Cc1ccc(F)cc1 (stereo not drawn) | 22% | / | 3%[57.1 µM] | -36%[59 µM] | / | -22%
OC1=C(O)c2nc3cc(F)ccc3nc21 | 17% | -14 | -12% | 40µM* | -4 | -12%
COc1ccc(NC2CCCN(C(=O)COc3ccc(C)cc3)C2)cc1 (stereo not drawn) | -28% | 6 | ? | 16µM* | -17 | ?
CS(=O)(=O)c1ccc(-c2nnc(NC(=O)c3ccc(S(=O)(=O)N4CCCC4)cc3)o2)cc1 | 43% | -9 | ? | 6%[2.33 µM] | -18 | -25%
COc1cc(NC(C)=O)c2ncccc2c1Br | / | -3 | / | / | 1 | /
Oc1ccccc1N=Nc1nc(-c2ccccc2)c(-c2ccccc2)[nH]1 | 32µM* | ? | 13µM* | ? | -67* | 13µM*
Cc1nnc(C)c2c(C)n(-c3cccc4cccnc34)c(C)c12 | / | / | ? | 71µM* | / | /
COc1ccc(NC(=O)Cn2ncc3c([nH]c4ccccc43)c2=O)cc1Cl | 13% | / | -1% | 8%[59 µM] | / | 0%
COc1ccc(NC(=O)CN(c2ccc([N+](=O)[O-])cc2)S(=O)(=O)c2ccccc2)cc1 | 2% | -5 | 3% | ? | -17 | -29%
Cc1cc(C)c(NC(=O)Cn2c(=O)n(Cc3ccc(C(=O)NCc4ccco4)cc3)c(=O)c3sccc32)c(C)c1 | 63% | / | 50µM* | -9%[59 µM] | / | -4%
CC(C)(C)c1csc(NNC(=O)c2ccc(Cl)cc2)n1 | 10% | -21 | -16% | 40µM* | 23 | -25%
SMILES | HP1b chromo inh | CtBP-E1A inh | BAZ2B inh | G9a block | Six1-Eya2 blk | JMJD2A Tudor
COC(=O)c1ccc(C(=O)N(CCN(C)C)c2nc3c(Cl)cccc3s2)cc1 | 3% | 4 | / | 56µM* | 2 | -12%
Cc1ccc(NC2c3ncccc3C(=O)N2Cc2ccco2)c(C)c1 (stereo not drawn) | 16% | -1 | -33% | 45µM* | -2 | ?
Cn1nc(C(C)(C)C)cc1C(=O)N1CCCCC1c1cc(C(=O)NCc2ccc(F)cc2)no1 (stereo not drawn) | / | 0 | / | / | 4 | /
Cc1ccc(N2NC(=O)/C(=C\c3cc4c(cc3[N+](=O)[O-])OCO4)C2=O)cc1C | ? | -1 | 45µM* | 25µM* | -19 | ?
O=C(O)c1[nH]c2ccccc2c1NS(=O)(=O)Cc1ccccc1 | 6% | -4 | -38% | ? | 1 | ?
Cc1ccccc1S(=O)(=O)NC1OC(=O)C(Cl)=C1Cl (stereo not drawn) | 23% | 1 | ? | -13%[59 µM] | -13 | ?
CCOC(=O)N/N=C/c1ccc(N2CCOCC2)s1 | 0% | 13 | -4% | 40µM* | 10 | -25%
O=C(CNc1cccc(S(=O)(=O)N2CCOCC2)c1)N1CCc2ccccc21 | 27% | 5 | -20% | 40µM* | 14 | -13%
C[N+](C)(C)C[C@H](O)CC(=O)[O-] | 27% | 7 | -3% | -29%[12.7 µM] | 4 | -5%
CCN(C(=O)Cn1c(=O)n(-c2ccccc2)c(=O)c2ccc(C(=O)NCc3ccc4c(c3)OCO4)cc21)c1cccc(C)c1 | 14% | / | -11% | -12%[59 µM] | / | -13%
Fc1ccccc1COc1ccc(Br)cc1CNCc1ccncc1 | 40% | -3 | -13% | ? | 0 | -16%
Cc1ccc(CNC(=O)Cn2cc(S(=O)(=O)Cc3cccc(Cl)c3)c3ccccc32)cc1 | 16% | / | 2% | 4%[59 µM] | / | -7%
COc1ccc(-c2noc(CSCC(=O)Nc3cc(OC)c(OC)c(OC)c3)n2)cc1OC | 6% | / | 2% | 2%[59 µM] | / | -5%
O=C1SCCC1NS(=O)(=O)c1ccccc1[N+](=O)[O-] (stereo not drawn) | 12% | 1 | -16% | 45µM* | 18 | -14%
O=C(CSc1ncnc2scc(-c3ccccc3)c12)N1CCN(Cc2ccc3c(c2)OCO3)CC1 | ? | -2 | ? | 45µM* | -27 | ?

Compound activity: PubChem BioAssay, National Center for Advancing Translational Sciences (NCATS)
